Source: PubChem BioAssay AID1347070 (National Center for Advancing Translational Sciences (NCATS), 2019)
Among all 94,000 compounds or so, about 20 (0.02%) were called active. Another 1% or so got no clear call; they are omitted. A selection follows. Unmarked numbers belong to inactive results. The call rests on the fitted dose curve; in most records, active means well fitted activation curve with a large enough effect; inconclusive means small, poorly fitted or top-dose-only effect; inactive means flat fitted curve, though single readings scatter.

Assay: qHTS of alpha-syn Inhibitors: NCGC Sytravon Library Screen; further: 0% is about no effect
Conditions: S. cerevisiae alpha-synuclein toxicity rescue, BacTiter-Glo growth, 24 h; series mostly up to 46.1 µM; growth rescue (activation): at the top concentration
Excerpt: The goal of this project is to identify new chemical probes capable of reversing the toxicity associated with the Parkinson disease-related protein, alpha-synuclein. Compounds will be selected on their ability to restore growth in yeast cells expressing toxic levels of alpha-synuclein. These compounds will provide a complementary approach to deciphering the tangled mechanisms of toxicity and protection that we have uncovered through genome-wide genetic screens and are beginning to uncover in a large-scale proteomics analysis with mass spectroscopy. To this end, a miniaturized assay was developed to be screened against the Molecular Libraries Small Molecule Repository (MLSMR) to discover alpha-synuclein inhibitors. […] The phenotype of interest will be that of an Activator and this screen is run against the NCGC Sytravon Library collection. NIH Chemical Genomics Center [NCGC] NIH Molecular Libraries Probe Centers Network [MLPCN] MLPCN Grant: NS060957 Assay Submitter (PI): Susan Lindquist, Whitehead Institute/MIT
Dispense 2.5 microL yeast galactose medium per 1536-well plate, pin compound, dispense 2.5 microL alpha-synuclein expressing yeast in galactose medium at OD600=0.02 (pregrown in raffinose medium to mid-log phase) per well, incubate for 24 hr at 30 deg C, and cell growth will be measured using 5 microL of Bactiter/Glo reagent to entire plate and read using Luminescence Protocol in ViewLux.

SMILES	growth rescue (activation) [%]
COC(=O)CNC(=O)c1cc(-c2ccncc2)nc2ccccc12	-6.59
O=C(NC1CCCC1)c1cc(-c2ccccc2)on1	12.5
CCOc1ccc(C(CC(=O)O)n2cnnn2)cc1OC (stereo not drawn)	-9.12
COCCN(Cc1nc(-c2ccc(C(F)(F)F)cc2)no1)C(C)C	0.309
CC(Nc1nc(C(F)(F)F)nc2ccccc12)c1cccs1 (stereo not drawn)	-25.6
CCc1noc(C)c1C(=O)OCC(=O)c1ccc(NC(=O)CC(C)C)cc1	13.9
CCc1nc2c(=O)[nH]cnc2o1	2.78
CN(Cc1ccc(F)cc1Cl)S(=O)(=O)c1cccs1	10.8
O=C(OCC(=O)N1CCCCCC1)c1cccc(Cl)c1Cl	4.74
O=C(CN1CCCCC1)NC(=O)Nc1ccccc1F	-14.9
Cc1ccc(O)c(NC(=O)c2cc(-c3ccco3)on2)c1	-16.3
CCOC(=O)Cc1cc(=O)[nH]c(/N=C(\N)Nc2ccc(OC)cc2)n1	-4.69
COc1ccccc1N(C)C(=O)c1cc(S(=O)(=O)N2CCc3ccccc32)cn1C	6.55
COc1ccc(-c2ccc3[nH]c4c(c3c2)CCN2C[C@H]3[C@H](C)ON(C)[C@H]3C[C@@H]42)cc1	-9.12
CC(=O)Nc1ccccc1NC(=O)c1cc(C)cc(C)c1	4.72
O=C(COC(=O)Cc1ccc(Cl)cc1Cl)NCc1ccco1	17.9
Cc1cc(=O)c2ccc(NC(=O)c3ccccc3)cc2[nH]1	0.927

SMILES	growth rescue (activation) [%]
Cc1cc2c3ccccc3[nH]c(=O)n2n1	-10.2
COc1cccc(COC(=O)C2CCN(S(=O)(=O)c3cccs3)CC2)c1OC	5.75
CSc1nc(-c2ccco2)nn1C(=O)c1ccccc1Cl	6.42
COc1ccc(C=C2CCC3C(CCCC34OCCO4)C2=O)cc1 (stereo not drawn)	-0.491
Cc1cccc(NC(=O)c2cc([N+](=O)[O-])ccc2N2CCN(C)CC2)c1	-6.98
CCN(CCNC(=O)C1=C(C)C(=O)OC12CCC(C)CC2)c1ccccc1 (stereo not drawn)	14.2
CCCCN1C(=O)C(CC(=O)NC(c2ccccc2)c2ccccc2)CC(C(=O)N2CCOCC2)=C1C (stereo not drawn)	1.76
COCCn1c(C)cc(C(=O)COC(=O)/C=C/c2cccc(OC)c2)c1C	4.85
C[C@@H]1CN([C@@H](C)CO)C(=O)c2cc(NS(C)(=O)=O)ccc2O[C@@H](C)CCCCO[C@H]1CN(C)C(=O)Nc1ccc2c(c1)OCO2	-4.92
COc1ccc(C(=O)COC(=O)CNC(=O)c2cccs2)cc1Br	13.6
Cc1ccccc1NS(=O)(=O)CCCCC(Cl)(Cl)Cl	4.69
CC1CCN(C(=O)CCNC(=O)c2ccccc2)CC1	9.67
CC(C)CN(C(=O)COC(=O)c1ccc2ccccc2c1)c1c(N)n(Cc2ccccc2)c(=O)[nH]c1=O	-8.4
COc1ccc(/C=C(\NC(=O)c2ccccc2)C(=O)NCCN2CCOCC2)cc1OC	-13
Cc1ccc(SCCC(=O)Nc2cc(C)on2)cc1	-5.87
Cc1onc(-c2ccccc2Cl)c1C(=O)OCc1nnc(-c2ccccc2)o1	14.1
